Assay results: the supplement of paper PMC11732987, “Enantioselective OTUD7B fragment discovery through chemoproteomics screening and high-throughput optimisation” (Communications Chemistry, 2025)

Key:
Assay in all cases: log2 ratio of Biotin-Ahx-Ub-VS probe labelling (fragment/DMSO); higher = less target engagement (more negative = stronger competition), active = hit call of the paper (q ≤ 0.05, log2 ratio ≤ -1)
Conditions in all cases: compound concentration: 200 uM; treatment time: 3 h
USP34 = USP34 (UniProt Q70CQ2)
In short: (§1)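 Triplicate samples of HEK293T lysate, 495 µg each, received fragment at 200 µM or vehicle for 3 h, followed by Biotin-Ahx-Ub-VS (0.5 µM final) for 1 h. After NeutrAvidin enrichment of labelled DUBs and LysC/trypsin digestion, peptides were run by diaPASEF LC-MS/MS. The values are average log2 fragment/vehicle ratios from global-median-normalised Spectronaut label-free quantities, tested by unpaired t-test on proteins having ≥2 unique peptides.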

USP36 = target: T1, USP36 (UniProt Q9P275)
T1 sequence (whole entry): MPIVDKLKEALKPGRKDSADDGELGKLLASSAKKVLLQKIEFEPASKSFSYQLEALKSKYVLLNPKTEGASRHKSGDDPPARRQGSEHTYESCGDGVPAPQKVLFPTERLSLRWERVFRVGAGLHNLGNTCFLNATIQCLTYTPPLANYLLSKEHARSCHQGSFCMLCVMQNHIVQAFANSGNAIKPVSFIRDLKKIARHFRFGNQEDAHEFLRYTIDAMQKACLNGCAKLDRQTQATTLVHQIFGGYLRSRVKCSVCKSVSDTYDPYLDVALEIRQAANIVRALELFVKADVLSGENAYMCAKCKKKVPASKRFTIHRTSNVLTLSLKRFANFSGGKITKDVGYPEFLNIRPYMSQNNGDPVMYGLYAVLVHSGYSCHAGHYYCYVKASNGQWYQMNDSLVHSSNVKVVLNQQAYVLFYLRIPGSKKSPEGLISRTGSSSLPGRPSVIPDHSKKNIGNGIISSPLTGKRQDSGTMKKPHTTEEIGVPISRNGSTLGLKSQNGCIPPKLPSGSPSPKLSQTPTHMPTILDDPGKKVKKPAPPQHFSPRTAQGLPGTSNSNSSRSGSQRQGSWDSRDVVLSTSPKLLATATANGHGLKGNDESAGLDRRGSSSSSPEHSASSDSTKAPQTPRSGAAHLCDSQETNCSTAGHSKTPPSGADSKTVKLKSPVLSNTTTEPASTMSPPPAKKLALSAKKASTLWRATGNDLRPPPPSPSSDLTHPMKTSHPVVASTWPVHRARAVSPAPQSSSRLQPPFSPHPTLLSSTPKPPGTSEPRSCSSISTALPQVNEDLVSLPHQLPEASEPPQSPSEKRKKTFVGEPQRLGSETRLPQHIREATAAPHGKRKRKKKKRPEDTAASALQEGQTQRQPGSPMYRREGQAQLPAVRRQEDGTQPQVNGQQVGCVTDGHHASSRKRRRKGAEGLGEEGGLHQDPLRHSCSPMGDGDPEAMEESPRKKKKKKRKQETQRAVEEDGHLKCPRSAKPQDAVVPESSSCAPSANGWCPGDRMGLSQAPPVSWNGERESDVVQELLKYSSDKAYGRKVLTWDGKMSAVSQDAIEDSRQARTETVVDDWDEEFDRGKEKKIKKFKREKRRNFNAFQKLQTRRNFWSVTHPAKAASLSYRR
In short: as §1

USP38 = target: T2, USP38 (UniProt Q8NB14)
T2 sequence (whole entry): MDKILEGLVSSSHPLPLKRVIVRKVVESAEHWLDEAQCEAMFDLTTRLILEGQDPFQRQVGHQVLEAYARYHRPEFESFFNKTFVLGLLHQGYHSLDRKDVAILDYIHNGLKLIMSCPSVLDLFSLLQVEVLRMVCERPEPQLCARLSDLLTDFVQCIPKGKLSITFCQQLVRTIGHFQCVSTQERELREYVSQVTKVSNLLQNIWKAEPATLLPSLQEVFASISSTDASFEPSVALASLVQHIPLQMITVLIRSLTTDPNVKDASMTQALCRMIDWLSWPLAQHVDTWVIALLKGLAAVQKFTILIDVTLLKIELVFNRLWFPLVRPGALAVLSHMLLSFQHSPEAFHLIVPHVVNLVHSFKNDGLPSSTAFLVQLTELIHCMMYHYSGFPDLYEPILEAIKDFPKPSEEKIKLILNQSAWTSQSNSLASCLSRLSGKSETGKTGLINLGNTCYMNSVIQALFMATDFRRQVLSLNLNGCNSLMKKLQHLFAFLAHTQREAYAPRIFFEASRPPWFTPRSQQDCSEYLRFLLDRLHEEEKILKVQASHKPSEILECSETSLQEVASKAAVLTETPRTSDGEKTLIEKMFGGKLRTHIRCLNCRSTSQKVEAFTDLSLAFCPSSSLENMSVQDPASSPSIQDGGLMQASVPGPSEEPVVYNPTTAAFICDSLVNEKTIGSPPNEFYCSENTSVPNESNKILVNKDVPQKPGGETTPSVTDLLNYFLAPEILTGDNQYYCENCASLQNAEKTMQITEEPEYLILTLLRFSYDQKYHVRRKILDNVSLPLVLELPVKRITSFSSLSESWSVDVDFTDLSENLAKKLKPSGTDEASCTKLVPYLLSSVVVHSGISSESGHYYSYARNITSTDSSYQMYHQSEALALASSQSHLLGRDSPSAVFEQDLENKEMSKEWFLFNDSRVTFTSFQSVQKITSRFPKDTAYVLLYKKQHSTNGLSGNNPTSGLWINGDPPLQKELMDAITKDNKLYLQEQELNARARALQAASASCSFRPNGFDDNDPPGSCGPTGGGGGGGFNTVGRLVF
In short: as §1

USP39 = target: T3, USP39 (UniProt Q53GS9)
T3 sequence (whole entry): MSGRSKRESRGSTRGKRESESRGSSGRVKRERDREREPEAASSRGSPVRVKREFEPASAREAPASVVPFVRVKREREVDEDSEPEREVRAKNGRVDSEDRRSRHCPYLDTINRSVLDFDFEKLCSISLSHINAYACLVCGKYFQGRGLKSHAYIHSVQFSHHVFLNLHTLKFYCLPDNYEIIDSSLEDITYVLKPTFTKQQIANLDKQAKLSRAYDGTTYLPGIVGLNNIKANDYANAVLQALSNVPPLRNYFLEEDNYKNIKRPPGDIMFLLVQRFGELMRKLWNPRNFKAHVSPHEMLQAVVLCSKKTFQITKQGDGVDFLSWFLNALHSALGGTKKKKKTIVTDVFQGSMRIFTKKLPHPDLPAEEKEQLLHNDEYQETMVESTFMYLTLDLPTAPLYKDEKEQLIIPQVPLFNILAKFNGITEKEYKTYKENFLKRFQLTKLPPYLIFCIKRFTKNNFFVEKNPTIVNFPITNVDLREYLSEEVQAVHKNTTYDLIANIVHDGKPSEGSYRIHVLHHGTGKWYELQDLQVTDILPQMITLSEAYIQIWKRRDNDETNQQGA
In short: as §1

USP4 = target: T4, USP4 (UniProt Q13107)
T4 sequence (whole entry): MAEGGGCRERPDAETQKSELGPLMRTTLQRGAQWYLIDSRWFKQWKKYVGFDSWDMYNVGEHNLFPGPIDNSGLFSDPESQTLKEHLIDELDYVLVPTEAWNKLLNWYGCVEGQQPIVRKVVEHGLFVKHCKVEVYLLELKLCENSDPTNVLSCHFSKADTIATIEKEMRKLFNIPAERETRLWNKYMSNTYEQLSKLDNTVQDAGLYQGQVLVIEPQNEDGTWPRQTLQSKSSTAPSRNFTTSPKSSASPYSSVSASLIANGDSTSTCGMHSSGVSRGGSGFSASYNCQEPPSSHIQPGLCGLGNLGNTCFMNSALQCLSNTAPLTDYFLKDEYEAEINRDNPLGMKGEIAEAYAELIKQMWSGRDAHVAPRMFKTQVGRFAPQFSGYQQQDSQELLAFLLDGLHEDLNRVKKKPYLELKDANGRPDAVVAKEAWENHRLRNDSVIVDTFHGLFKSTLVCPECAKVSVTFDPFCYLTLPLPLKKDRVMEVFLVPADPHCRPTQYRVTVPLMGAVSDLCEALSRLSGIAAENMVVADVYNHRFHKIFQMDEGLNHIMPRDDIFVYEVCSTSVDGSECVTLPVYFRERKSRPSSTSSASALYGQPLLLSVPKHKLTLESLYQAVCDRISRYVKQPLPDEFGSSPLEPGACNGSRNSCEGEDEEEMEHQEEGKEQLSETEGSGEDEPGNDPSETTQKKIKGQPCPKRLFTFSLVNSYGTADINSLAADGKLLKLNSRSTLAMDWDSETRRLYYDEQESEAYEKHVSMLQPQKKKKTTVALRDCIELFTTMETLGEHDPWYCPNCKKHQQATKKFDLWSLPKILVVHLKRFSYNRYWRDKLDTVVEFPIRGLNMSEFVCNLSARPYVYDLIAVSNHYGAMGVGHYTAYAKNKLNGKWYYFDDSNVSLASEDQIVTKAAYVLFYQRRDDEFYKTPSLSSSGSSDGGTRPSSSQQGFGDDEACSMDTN
In short: as §1

Measured: log2 ratio of Biotin-Ahx-Ub-VS probe labelling

Chain of USP34 (Q70CQ2 whole entry, the tested form may be a part): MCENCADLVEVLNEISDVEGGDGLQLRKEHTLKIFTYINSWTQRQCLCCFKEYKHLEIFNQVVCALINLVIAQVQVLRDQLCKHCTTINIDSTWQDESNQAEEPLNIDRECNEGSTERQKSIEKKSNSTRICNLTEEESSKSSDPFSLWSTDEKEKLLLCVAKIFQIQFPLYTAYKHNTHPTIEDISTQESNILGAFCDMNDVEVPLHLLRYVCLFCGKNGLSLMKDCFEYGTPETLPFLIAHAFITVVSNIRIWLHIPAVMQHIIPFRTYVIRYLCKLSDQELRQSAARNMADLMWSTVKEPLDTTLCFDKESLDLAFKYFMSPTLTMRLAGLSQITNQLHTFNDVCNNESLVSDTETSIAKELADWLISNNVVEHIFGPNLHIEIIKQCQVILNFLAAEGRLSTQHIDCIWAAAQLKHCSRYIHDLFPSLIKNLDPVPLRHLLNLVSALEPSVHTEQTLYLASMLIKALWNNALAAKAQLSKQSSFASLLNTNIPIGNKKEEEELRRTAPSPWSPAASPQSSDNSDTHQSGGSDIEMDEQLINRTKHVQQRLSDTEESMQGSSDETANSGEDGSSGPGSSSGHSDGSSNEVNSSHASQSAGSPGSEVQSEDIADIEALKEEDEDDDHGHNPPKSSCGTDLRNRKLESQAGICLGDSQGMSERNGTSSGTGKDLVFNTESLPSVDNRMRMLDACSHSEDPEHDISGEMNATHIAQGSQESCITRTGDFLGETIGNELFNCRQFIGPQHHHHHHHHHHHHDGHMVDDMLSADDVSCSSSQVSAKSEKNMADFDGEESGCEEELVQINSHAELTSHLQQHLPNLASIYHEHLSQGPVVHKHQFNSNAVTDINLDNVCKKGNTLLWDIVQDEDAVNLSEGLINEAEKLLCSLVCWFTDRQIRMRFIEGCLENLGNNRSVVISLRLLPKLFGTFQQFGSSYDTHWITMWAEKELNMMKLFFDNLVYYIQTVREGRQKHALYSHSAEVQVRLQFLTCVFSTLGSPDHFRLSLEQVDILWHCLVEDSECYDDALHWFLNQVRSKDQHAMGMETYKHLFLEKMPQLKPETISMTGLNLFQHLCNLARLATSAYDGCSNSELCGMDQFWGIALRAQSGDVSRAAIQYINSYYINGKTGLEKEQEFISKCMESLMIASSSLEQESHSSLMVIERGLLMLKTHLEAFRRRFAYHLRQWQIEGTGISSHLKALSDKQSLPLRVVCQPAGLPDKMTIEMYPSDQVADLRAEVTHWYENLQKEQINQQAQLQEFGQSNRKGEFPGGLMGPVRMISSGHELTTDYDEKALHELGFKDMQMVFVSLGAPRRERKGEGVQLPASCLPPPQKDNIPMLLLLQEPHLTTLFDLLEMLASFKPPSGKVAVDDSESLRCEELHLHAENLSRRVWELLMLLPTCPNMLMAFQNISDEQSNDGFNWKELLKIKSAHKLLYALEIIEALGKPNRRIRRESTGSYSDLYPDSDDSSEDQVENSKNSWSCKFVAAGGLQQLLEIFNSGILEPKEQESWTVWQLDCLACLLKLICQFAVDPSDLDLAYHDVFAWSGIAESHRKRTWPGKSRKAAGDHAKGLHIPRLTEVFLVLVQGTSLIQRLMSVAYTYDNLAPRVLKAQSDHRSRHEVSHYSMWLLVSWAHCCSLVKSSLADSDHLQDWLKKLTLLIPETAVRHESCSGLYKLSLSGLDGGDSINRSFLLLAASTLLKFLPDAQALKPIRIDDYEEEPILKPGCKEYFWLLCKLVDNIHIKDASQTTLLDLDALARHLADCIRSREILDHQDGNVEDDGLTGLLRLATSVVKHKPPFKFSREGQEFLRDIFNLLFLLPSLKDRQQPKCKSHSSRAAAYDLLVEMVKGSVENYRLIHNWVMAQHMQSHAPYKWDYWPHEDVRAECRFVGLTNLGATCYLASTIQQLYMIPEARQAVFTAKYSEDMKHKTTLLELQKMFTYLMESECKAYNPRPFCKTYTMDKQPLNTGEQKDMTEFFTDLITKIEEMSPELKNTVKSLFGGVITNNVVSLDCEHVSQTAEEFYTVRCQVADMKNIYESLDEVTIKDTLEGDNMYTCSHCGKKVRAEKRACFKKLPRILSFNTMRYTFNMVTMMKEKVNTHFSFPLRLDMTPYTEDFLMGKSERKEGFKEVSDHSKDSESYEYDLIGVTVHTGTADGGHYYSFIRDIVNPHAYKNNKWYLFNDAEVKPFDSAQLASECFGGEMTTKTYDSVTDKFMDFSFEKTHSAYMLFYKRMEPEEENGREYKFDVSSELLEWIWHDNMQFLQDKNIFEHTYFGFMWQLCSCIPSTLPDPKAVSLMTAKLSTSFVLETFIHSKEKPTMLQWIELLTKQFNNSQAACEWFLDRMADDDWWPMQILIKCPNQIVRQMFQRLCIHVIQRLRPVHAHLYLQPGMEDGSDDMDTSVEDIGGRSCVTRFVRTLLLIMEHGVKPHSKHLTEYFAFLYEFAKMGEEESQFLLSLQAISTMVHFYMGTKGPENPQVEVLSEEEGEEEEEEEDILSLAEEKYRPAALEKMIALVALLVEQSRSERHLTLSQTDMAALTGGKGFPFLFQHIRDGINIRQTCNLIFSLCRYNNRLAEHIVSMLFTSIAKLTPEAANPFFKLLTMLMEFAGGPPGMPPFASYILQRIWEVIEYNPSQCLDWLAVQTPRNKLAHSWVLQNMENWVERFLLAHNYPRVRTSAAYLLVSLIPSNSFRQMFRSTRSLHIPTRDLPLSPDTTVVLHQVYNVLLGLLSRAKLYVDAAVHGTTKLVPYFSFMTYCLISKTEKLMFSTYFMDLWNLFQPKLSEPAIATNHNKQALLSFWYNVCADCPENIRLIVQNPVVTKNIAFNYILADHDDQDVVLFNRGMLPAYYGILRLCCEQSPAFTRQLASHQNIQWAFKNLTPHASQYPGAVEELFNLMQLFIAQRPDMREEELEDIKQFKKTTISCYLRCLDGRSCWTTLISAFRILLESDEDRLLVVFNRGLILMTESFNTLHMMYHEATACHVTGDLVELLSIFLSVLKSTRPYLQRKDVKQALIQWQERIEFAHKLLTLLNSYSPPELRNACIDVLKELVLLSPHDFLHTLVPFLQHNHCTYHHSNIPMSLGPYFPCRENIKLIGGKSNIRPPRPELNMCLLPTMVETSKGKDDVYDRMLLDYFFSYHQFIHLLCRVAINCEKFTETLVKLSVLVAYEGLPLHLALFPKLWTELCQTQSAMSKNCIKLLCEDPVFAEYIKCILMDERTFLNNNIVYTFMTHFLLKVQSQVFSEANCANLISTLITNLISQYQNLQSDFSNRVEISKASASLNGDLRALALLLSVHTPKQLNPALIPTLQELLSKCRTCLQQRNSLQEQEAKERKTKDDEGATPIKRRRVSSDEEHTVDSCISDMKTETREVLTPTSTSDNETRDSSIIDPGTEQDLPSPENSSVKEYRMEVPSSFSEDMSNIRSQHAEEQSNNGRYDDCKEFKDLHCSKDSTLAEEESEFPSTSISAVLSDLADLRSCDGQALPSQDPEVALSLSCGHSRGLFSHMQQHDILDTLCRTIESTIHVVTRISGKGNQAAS

O=C(CCl)N1CCOCCC1c1ccccc1 (stereo not given)
inactive: USP34 0.169 | USP36 0.192 | USP38 0.104 | USP39 0.0858 | USP4 -0.196
